Assay results from the supplement of paper PMC3334620.
In all, about 33,000 sequences were measured (“E-score (-0.5 to 0.5)”: median about -0.036, highest 2% from about 0.37 on). What follows is part of a selection rich in the highest values, with near analogues and random picks from the rest.

target: T1, Yer064c (UniProt P40041); assay: PBM E-score (8-mer binding enrichment) (E-score (-0.5 to 0.5)); higher = stronger / more preferred TF binding; details: protein concentration: 200 nM; construct: GST-full length
T1 sequence: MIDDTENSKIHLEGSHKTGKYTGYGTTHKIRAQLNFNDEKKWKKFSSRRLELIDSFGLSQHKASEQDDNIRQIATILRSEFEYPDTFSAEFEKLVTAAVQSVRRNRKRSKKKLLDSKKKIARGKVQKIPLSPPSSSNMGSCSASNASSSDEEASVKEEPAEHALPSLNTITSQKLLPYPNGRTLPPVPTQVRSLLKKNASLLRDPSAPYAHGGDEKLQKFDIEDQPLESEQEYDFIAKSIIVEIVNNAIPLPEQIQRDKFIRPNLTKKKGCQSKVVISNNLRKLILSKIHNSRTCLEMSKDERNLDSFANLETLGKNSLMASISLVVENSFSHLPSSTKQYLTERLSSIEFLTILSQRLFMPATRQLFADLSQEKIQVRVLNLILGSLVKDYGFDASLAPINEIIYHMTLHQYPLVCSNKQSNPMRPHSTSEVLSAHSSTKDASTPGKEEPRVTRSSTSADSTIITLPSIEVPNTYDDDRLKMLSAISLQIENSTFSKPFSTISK
Protocol: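 Universal 'all 10-mer' protein binding microarrays (Agilent AMADID 015681) probed with GST-tagged S. cerevisiae TFs (full-length or DBD) made by in vitro transcription/translation (PURExpress), about 100-200 nM. Bound TF was detected with fluorescent anti-GST. Each ungapped 8-mer (which stands for itself and its reverse complement) is scored by the PBM enrichment score (E-score), a modified Wilcoxon-Mann-Whitney statistic from -0.5 to +0.5, computed with the Universal PBM Analysis Suite. Scale: above 0.35 generally sequence-specific binding.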

Row | Sequence | PBM E-score
1 | ATCCATCC | 0.0305
2 | ACCTGGTG | -0.0925
3 | CTAACCGA | 0.171
4 | ACCAACTG | -0.097
5 | GATCCGCC | -0.041
6 | AAATCACC | 0.328
7 | GTCAATCA | 0.389
8 | CGTCAATC | 0.17
9 | AGACTAAC | 0.413
10 | GATGATTA | 0.47
11 | CACGACGA | 0.044
12 | AGTCTTTA | 0.341
13 | CGACTCAA | 0.474
14 | GATGAACC | 0.0652
15 | ACTCACCA | 0.388
16 | ATGACAAG | 0.0335
17 | CAGAGTCA | 0.469
18 | ACCCTGAC | 0.158
19 | ACGTTATA | 0.0989
20 | CACTAATA | 0.134
21 | TGGCTCAA | 0.332
22 | CCTCACTC | -0.077

Row | Sequence | PBM E-score
23 | GAGCTTCA | -0.142
24 | CCGGAGTC | 0.373
25 | AACTGTTA | 0.0274
26 | ACATCACA | -0.0462
27 | ACCAGTCA | 0.369
28 | AGTCAAAG | 0.406
29 | ACCCCAAT | -0.114
30 | CTGATTGA | 0.305
31 | CGGTTTAG | -0.1
32 | GCGTCACA | -0.13
33 | AAAGTGCC | -0.0752
34 | CGCACATC | 0.00301
35 | CTAAACTA | 0.0923
36 | AATCATAC | 0.451
37 | AATCATTG | 0.43
38 | AAGAGCGC | 0.0664
39 | ACAGTCAA | 0.319
40 | CGGATTCA | 0.194
41 | GGAACTTA | -0.0956
42 | AGGGAAGA | -0.0141
43 | GACTACAC | 0.399
44 | AACTGACC | -0.163

Row | Sequence | PBM E-score
45 | AGATGTCG | -0.0862
46 | AGGTGAGC | -0.00638
47 | AGAGAACA | -0.0209
48 | AATTCAAC | -0.0608
49 | ACCTCCTA | -0.134
50 | CCCGGACG | -0.193
51 | ATGAGTTC | 0.327
52 | TGATTCAA | 0.466
53 | CAAAAGAG | 0.0455
54 | CGTGACAA | -0.253
55 | CGAAGTCC | 0.0182
56 | ATTTAATA | 0.117
57 | AAGTCAGG | 0.341
58 | ACAAGGGA | -0.248
59 | CTGTAGAC | 0.0599
60 | GCCGTGCC | -0.24
61 | ATTCAGAA | 0.139
62 | GACTCTGC | 0.376
63 | ATGTTATA | -0.0918
64 | ACCCAACA | -0.144
65 | GATAGTCA | 0.476
66 | GGAAGTCA | 0.426

Row | Sequence | PBM E-score
67 | AAAGTCAA | 0.319
68 | ACCGGAAG | -0.0509
69 | GGACTCCA | 0.176
70 | CACAGATA | -0.0649
71 | ATCCCACG | 0.07
72 | GAAGCGTA | -0.151
73 | TCTCACCA | -0.117
74 | AACGGCTT | -0.309
75 | CTTAATCC | 0.114
76 | AGAAGTAT | 0.0717
77 | AGATTTAA | 0.2
78 | ACTGACTC | 0.461
79 | CATGAATG | 0.197
80 | CCGTTCGA | 0.0719
81 | ATTAGAAT | 0.186
82 | ACTGATTC | 0.319
83 | GGAGTTAC | -0.0565
84 | ATACCATG | 0.061
85 | CACTATCC | -0.196
86 | ACTCATTC | 0.394
